Data published in PubChem BioAssay AID1508600 (Functional Genomics Laboratory (NCATS/FGL), 2020).
Screen size: about 53,000 sequences; about 3,700 (7%) were called active.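 The calls were made as follows: active = gene knockdowns whose robust z-score for IL-1 alpha signal is at least 2 or at most -2, so actives lie on both sides; inactive = the rest.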 This excerpt belongs to a sample that is enriched for actives.

Test: Components of the Cytosolic LPS Sensing Pathway: Gene Identification via Genome-wide siRNA Screen;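 also: robust z of the log signal after scaling to non-targeting control siRNA wells of the plate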
Settings: RAW264.7 macrophages, IL-1a HTRF, actives lie on both sides, screened at 100 nM (by protocol), cells primed 5 h with Pam3CSK4 first
Outline: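 Read-out: IL-1a HTRF on supernatant, divided by plate negative-control median ×100, log-transformed and converted to robust z-score. Cells were RAW264.7 given 100 nM siRNA, Pam3CSK4-primed 5 hours, then LipidA-transfected 24 hour.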

z-score, active:
GCAGAAAUGUCCAUCCAAATT against Sprr2k 2.36
GGCGGAGUUCUCAAGACUUTT against Nudt18 3.55
GGCAACUGAAAUGUUUGUUTT against Rap2c 2.14
GGUGUGAAGGAGAAGUUCATT against Atp6v1a 2.01
GGGAUGAAGUGUUCCAUCCTT against Ccdc187 2.88
GGUCAGACAGCAAUUCACATT against Gpr146 -2.7
CCCAACUGACAUCUUCCUATT against Gzmb 2.86
GGACCUUAAGAGAUAUCAATT against Acsm4 2.9
GGUAUCGUAUAUGGAGAUCTT against Kif13a 2.12
GGGAAGUGACCAUCAAGAATT against Slc8a3 2.56
CCCAUGCUAUCAAUCAUUUTT against Olfr308 2.51
GGAUCUGUGAGAAUCAUAGTT against Rabgap1l -2.24
GGAUGCUUUAACUUCAAACTT against Crebrf 2.56
CCUAGGUUUGAAGACUCCCTT against Asphd2 -2.03
GGGUCAUUGGUAGCAACGATT against Oas1g -2.9
GGCAUCAAGUGACUUAUAATT against Zfp772 2.47
GGGAGCUAAUGAGCAAGGATT against Galk1 2.5
GGAGCAGUAUAUCCUACAUTT against Olfr510 2.82
CACUGAACAGAUCAGAGCATT against Fam189b -2.44
GGUCACCAGUACCUAUGGATT against Bricd5 -2.17

z-score, inactive:
CCUCGUUACAUCCUCCCUGTT against Pold1 -0.142
GGGUUUUCAAAGACAAGAUTT against Frmd6 1.47
GGCUAUGGAACAAAGUACUTT against Sostdc1 0.838
GGAAAAAAGGAUUUCAAACTT against Rad9b 1.3
CCAAGUCUUGUAGUGGAGUTT against Vdac3 -0.269
GGUUUAAGGUAGUUCAUGATT against Faf1 -0.0439
GGCUUACUAACAGUUUUUGTT against Gem -0.29
GGAGCUCUUCCAGUUGUUUTT against Khk -1.51
GCCUGACUUUAAUGAAGAATT against Slf2 -1.77
GGUAUUUGUGCCAAUUGCCTT against Ccr6 -0.302
GCUGUCCUGCCGUAAUAGATT against Oma1 -0.619
GGAAGGACAAUCAGUUCCUTT against Thsd7b 0.999
GGAGACUGACAAGAAAAUUTT against Gm16367 -0.967
CCCUGGACUAAGGAUCACCTT against Cops5 -1.2
CCUUUCAGACCAGUUCAUUTT against Ppp1r17 0.193
CUCCCUGGCAUUAAUCCGUTT against Tepp 0.0788
GGAGAAACUAUGAUCUUUATT against Mmp13 0.117
GGAAAAUGAAGGUUCAGAATT against Pkib -0.185
GGAGGUACCACAAAAGGCATT against Kif2c 0.0217
GGCACAGACGGAUCAACAGTT against Clcn3 -0.725
CCUUUCCUAACUUGAUCACTT against Cbr2 0.443
GCUCUAGGAAUCCAAAUAUTT against 9930014A18Rik 0.8
GGUCUCACUGAAAAUGAAATT against Ces1g -0.656
GGAUGAUUAUUGGAGCUAUTT against Vtn 0.128
GCCGUACUUCGUCAAGCUATT against Ung 0.395
GGCUAAUACAUAAAGUAGUTT against 4930515G01Rik 0.452
GCAGCCAAAUUCAUCCUCATT against Tspan33 -0.552
CCUGCGCUUCUGACUAUCUTT against Dcbld1 0.18
GGCGGUGAUGGAAUGAACATT against Plod2 0.706
GGAUAUUGAUUCAGUCAAGTT against Rac2 -1.16
GGCGAACACCAUGAAAAGGTT against Lin7b 0.794
GGAACUGGGUCCUCAUUCCTT against Capn1 -1.6
GCCUCUUAAUUUUAAGCUGTT against Gpr82 -0.505
GGAGUAUGCUGUCAAAAUCTT against Mknk1 0.259
CCUCUUGGUUAAAUAAUGUTT against Rnf103 -1.9
GGGACAGGAACAAACAAGCTT against Polq 2
GAGAGAGAAUACCACUGUGTT against Gm5431 -0.244
GCCUAAGGAUCCUGGGUUATT against Orai3 1.43
GCUAACUUGCUCAUGCAAATT against Txlnb -0.00758
CCUCGAAUGCAGACGUACGTT against Sdhb 1.67
CGUGAGGUUAUGAUGUAUUTT against Gm5444 -1.3
CCUGAACGUGAGUGGAGAATT against Man1c1 -0.8
GGAGAAAUGGGUAAAAACUTT against Paral1 0.296
GGGACAACCUGGAUGACAUTT against Coq6 -0.0644
GCUGAUGUCUCAACCUAGATT against Zkscan2 -1.72
GGAAGAACCCUGCUACAUCTT against Mrpl37 0.764
GGUCUGUAUGUCAUUUAUCTT against Ywhag -0.208
GGAAGGAGGAAAAGUAGGUTT against Peli1 -0.00852
GCUGGUACAAGGUGUUUGATT against Pqbp1 0.825
GGAACGAAUGAAAAGACUUTT against Tpp2 0.35
GCUGUAUCCAGCUUUUCGGTT against Tcf3 -0.43
GGCCAAUAGGACAUAUCUATT against Qprt -0.443
CCUACUCCACGGGUAUUUUTT against 1700065D16Rik -0.331
GCGAGUGCUUGGCUAUUAUTT against Ckap2 -0.234
GGCAAUAAAUAUCCAGAAATT against Crygn 1.02
GGUUUGAGGUAACACUAGATT against Vps39 -0.125
CCUGGCUUACAGUACAUGCTT against Adarb1 1.21
CCAGAUUCUAUAAUAGAGUTT against Gabrp -0.232
GGUGGACUACUCACGAUUCTT against Kcnj4 0.867
CCAAAUCUCUCAAUUUAGGTT against Taf9b 0.265
GGGUCGUAAUGAGUUCUGGTT against Med1 0.83
GCAGAGUCUGGAUCAACAUTT against Efcab14 -0.583
GGUAAGCAUGGAAAGGCUGTT against Prdm15 -0.0134
GUCCUAAAACGAGUGAGAGTT against Trib3 -0.793
GGAGGCAAAAAUGAUGCUATT against Slpi 1.97
GGAAGGAUUGCCUUUAGGATT against Rbm12b2 0.29
CCAGUCUUGCCCUUUAGUGTT against Foxi2 -1.88
GCAGUAUGAGGUAAAUUAUTT against Amer3 1.05
GGAACAGAUGGGUGUGAAATT against Wnt2b -0.0195
GGACCAAGGCUUGGAUCUUTT against Magea6 0.527
GGAAAAAUCCAAGAAGCAATT against Zc3h11a -1.09
GGAUUUAGCCAAUCAAUCUTT against Cdc14b -0.872
GGCAGGACGAACAUGGCUATT against Hspb1 1.2
CCAGUUGUGUGAAUUAUGUTT against Psmd2 -2
GGUUCAGCUUUUCAUCAGUTT against Cops3 1.37
GCAACUGAACCUUCUGCUATT against Morn2 -1.7
GCCUAAGAACGAUGACACUTT against Surf2 0.179
GGUAUUAGAAGAUAAUGACTT against Akt3 -1.12
CCGCUUCUCUAGUGAAUAATT against Uros -1.56
CCAUUUACCCAUGCGGCUATT against Creb3l2 -1.94
GCUGAACCAAACCCAAAUGTT against Snph 0.00664
GCUUUGAUUUAUGAGGUCATT against Ttc30a1 0.251
GGAGCUUCUUUUCCCUCUATT against Gcgr -0.684
GGUAUGCAACCUUGCCUUUTT against Coa3 0.945
GCUGAAGACACUCUGUGAATT against Ehbp1l1 -1.7
CCAAUAAGUGACCUUUUUUTT against Tmprss11b -0.989
GCUGAUCCUCUCCCUUCAUTT against Tas2r131 -0.463
GGGAAAACCGAAUAAAGAUTT against Ren2 -1.51
